Measured values: PubChem BioAssay AID1159580 (chemical genetic matrix, 2015)
The campaign covered roughly 5,500 compounds. About 2,000 (36%) were called active. Roughly 18% stayed inconclusive and do not appear here. No stated cut-off is given here; in the data, active means normalized growth mostly below about 0.91 (no sharp cut-off); inconclusive means no clear call, values can overlap the other calls; inactive means mostly above about 0.92. The list shows a part of the results.

Assay: chemical genetic growth profiling, strain panel (AID 1159580);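 further: tested at 20 µM; growth read once vehicle control cultures reached saturation at 30 °C; 1 = growth at the plate median or of vehicle wells; lower values mean less growth of the strain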
Conditions: S. cerevisiae deletion strains, growth OD

Measured: normalized growth

CC(=O)O[C@@H]1CC(=O)[C@@]2(C)C(CC(=O)[C@]3(C)C2CC[C@@]2(C)[C@H](c4ccoc4)OC(=O)C4OC423)C1(C)C (some centres undefined)
inactive: locus YBR021W, strain FUR4, active compounds read low 0.98 | locus YBR229C, strain ROT2, active compounds read low 0.991 | locus YCL029C, strain bik1, active compounds read low 1.01 | locus YDL035C, strain GPR1, active compounds read low 0.987 | locus YDL074C, strain BRE1, active compounds read low 0.976 | locus YDL101C, strain DUN1, active compounds read low 0.996 | locus YDL134C, strain PPH21, active compounds read low 1.01 | locus YDL185W, strain tfp1, active compounds read low 1.02 | locus YDL192W, strain arf1, active compounds read low 1.01 | locus YDR101C, strain arx1, active compounds read low 1 | locus YDR162C, strain NBP2, active compounds read low 1 | locus YDR318W, strain mcm21, active compounds read low 1 | locus YDR388W, active compounds read low 1.01 | locus YDR502C, strain sam2, active compounds read low 1 | locus YEL061C, strain CIN8, active compounds read low 0.998 | locus YER110C, active compounds read low 1.01 | locus YER155C, strain BEM2, active compounds read low 1 | locus YER167W, strain BCK2, active compounds read low 0.993 | locus YGL078C, strain dbp3, active compounds read low 1.01 | locus YGL086W, strain mad1, active compounds read low 1.01 | locus YGL248W, strain PDE1, active compounds read low 0.995 | locus YGR135W, strain pre9, active compounds read low 1 | locus YGR229C, strain SMI1, active compounds read low 0.988 | locus YGR252W, strain gcn5, active compounds read low 0.976 | locus YHR079C, strain IRE1 (second series), active compounds read low 1.01 | locus YHR094C, strain hxt1, active compounds read low 1 | locus YHR129C, strain ARP1, active compounds read low 1 | locus YHR200W, strain rpn10, active compounds read low 1 | locus YIL066C, strain RNR3, active compounds read low 1 | locus YIL073C, strain SPO22, active compounds read low 1.04 | locus YIL125W, strain kgd1, active compounds read low 1 | locus YIR030C, strain dcg1, active compounds read low 1.01 | locus YJL095W, strain BCK1, active compounds read low 0.963 | locus YJL134W, strain LCB3, active compounds read low 0.999 | locus YJL168C, strain set2, active compounds read low 1.01 | locus YJL187C, strain SWE1 (second series), active compounds read low 0.996 | locus YKL009W, strain mrt4, active compounds read low 1.01 | locus YKL068W, active compounds read low 1.01 | locus YKL085W, strain MDH1 (second series), active compounds read low 1.03 | locus YKL085W, strain MDH1, active compounds read low 1.03 | locus YKL190W, strain CNB1, active compounds read low 1 | locus YKR001C, strain vps1, active compounds read low 1.01 | locus YLR039C, strain RIC1, active compounds read low 1.02 | locus YLR058C, strain SHM2, active compounds read low 0.998 | locus YLR102C, strain apc9, active compounds read low 1.01 | locus YLR262C, strain YPT6, active compounds read low 1.05 | locus YLR268W, strain sec22, active compounds read low 0.998 | locus YLR371W, strain rom2, active compounds read low 1 | locus YLR418C, strain cdc73, active compounds read low 0.996 | locus YML016C, strain PPZ1, active compounds read low 1 | locus YML032C, strain rad52, active compounds read low 1.01 | locus YML124C, strain tub3, active compounds read low 1.01 | locus YMR078C, strain ctf18, active compounds read low 1.02 | locus YMR223W, strain ubp8, active compounds read low 1.01 | locus YMR307W, strain GAS1, active compounds read low 0.994 | locus YNL067W, strain RPL9B, active compounds read low 0.997 | locus YNL233W, strain BNI4, active compounds read low 0.993 | locus YNL250W, strain rad50, active compounds read low 1.04 | locus YNL271C, strain bni1, active compounds read low 1 | locus YNL298W, strain CLA4, active compounds read low 1.01 | locus YNL307C, strain MCK1, active compounds read low 1.03 | locus YNL322C, strain KRE1, active compounds read low 1 | locus YNR052C, strain pop2, active compounds read low 1.01 | locus YOL006C, strain TOP1, active compounds read low 0.912 | locus YOL012C, strain htz1 0.729 | locus YOL147C, strain pex11, active compounds read low 1 | locus YOR061W, strain CKA2, active compounds read low 1 | locus YOR069W, strain VPS5, active compounds read low 0.996 | locus YOR136W, strain idh2, active compounds read low 1.02 | locus YOR144C, strain elg1, active compounds read low 1.01 | locus YOR184W, strain ser1, active compounds read low 1.02 | locus YOR316C, strain cot1, active compounds read low 1.01 | locus YPL055C, strain LGE1, active compounds read low 0.989 | locus YPL241C, strain CIN2, active compounds read low 0.997 | locus YPR119W, strain clb2, active compounds read low 1.02 | locus YPR141C, strain kar3, active compounds read low 1.01 | locus YPR163C, strain tif3, active compounds read low 1.01 | locus YPR167C, strain met16, active compounds read low 1.02 | strain wtn01, active compounds read low 1.01
